Screening results (PubChem BioAssay)
CtBP-E1A blk: qHTS Assay for Inhibitors of the CtBP/E1A Interaction | CtBP / adenovirus E1A interaction (AlphaScreen) | AlphaScreen GST-E1A/His-CtBP binding, 1536-well; stronger effect = lower value | activity change, % (test concentration not listed) | 340,000 compounds, 0.49% hits | AID 651724, 2012; in the data active means activity change below about -65%; inconclusive means mostly about -30% to -63%
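In 5 uL wells, 23 nL compound meets equimolar GST-E1A and His-CtBP (5X stock 125 nM each) for 2 h, 37 °C. Beads (5X, 50 ug/mL) then 1 h, 37 °C, dark.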
PI4K2A block: qHTS for small molecular inhibitors of PI4K2A; AID 1346378, 2018; Phosphatidylinositol 4-kinase type 2-alpha (Homo sapiens), Q9BTU6; purified PI4K2A, ADP-Glo luminescence, 1 h; stronger effect = lower value; activity change, negative = inhibition, % at 76.9 µM; 420,000 compounds, 0.13% hits; in the data active means activity change below about -50%; inconclusive means mostly about -30% to -49%;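 further: -100% = wells without enzyme as full effect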
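In this quantitative HTS, ADP production by PI4K2A was quantified luminescently after 1 h at ambient temperature; 100 microM adenosine served as plate-quality control.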
Eya2 inh: qHTS Assay for Inhibitors of the Phosphatase Activity of Eya2 | Potency, µM (doses to about 76.9 µM), without a hit: at the top dose activity, negative = inhibition, usual class: inhibitors | 330,000 compounds, 0.006% hits | Protein phosphatase EYA2 (Homo sapiens), O00167 | recombinant Eya2, OMFP fluorescence dephosphorylation (OMFP is methylfluorescein phosphate); further: potency means the concentration at half of the fitted maximal effect
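Eya2 (0.2 uM) preincubated 10 min at ambient with compound, then OMFP substrate added at 50 uM; 10 min reaction in 50 mM HEPES pH 7.5, 50 mM NaCl, 5 uM MgCl2, 0.05% BSA, 1 mM DTT. Fluorescence read at Ex 485/Em 525 nm.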
USP2a block: qHTS Assay for Inhibitors of Ubiquitin-specific Protease USP2a Using CHOP2 as the Reporter; Ubiquitin carboxyl-terminal hydrolase 2 (Homo sapiens), O75604; USP2 core, Ub-CHOP2 coupled fluorogenic reporter, 485/531; Potency, µM (top dose mostly 38.3 µM), for the others: at the highest dose activity change, negative = inhibition, hits mostly inhibitors; 330,000 compounds, 0.01% hits; AID 463254, 2010;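 further: potency means the concentration at half of the fitted maximal effect; plate controls were DMSO wells for no effect and full inhibition by NEM control for full effect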
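USP2 core (10nM final) preincubated 30min RT with compound in 20mM Tris-HCl pH 8.0, 2mM CaCl2, 2mM beta-mercaptoethanol, 0.05% CHAPS; 25nM Ub-CHOP2 plus 25nM reporter substrate added, fluorescence (Ex485/Em531) read after 60min.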
RGS4 inhibitor: Inhibitors of Regulator of G Protein Signaling (RGS) 4: qHTS. 390,000 compounds, 0.039% hits. Potency, µM (top dose mostly 114 µM), without a hit: at the top dose activity change, negative = inhibition, hits mostly inhibitors. AID 504845, 2011. Regulator of G-protein signaling 4 (Homo sapiens), P49798. Transcreener GDP fluorescence polarization, RGS4-accelerated GTP hydrolysis; further: potency means the concentration at half of the fitted maximal effect; nearly all actives have a fitted effect of over 75% in size
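MLSMR compounds (23 nl, pin-transferred) preincubated 10 min at room temperature with a 500nM (2x) first reagent, then RGS4 at 900nM (2x) plus Transcreener GDP mix added; fluorescence polarization (620/688 nm) read before and after 90 min at 30 °C.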
Six1-Eya2 blk: qHTS Assay for Inhibitors of the Six1/Eya2 Interaction. 360,000 compounds, 0.56% hits. AlphaScreen GST-Six1/His-Eya2 binding, biochemical; stronger effect = lower value. AID 651725, 2012. Homeobox protein SIX1 (Homo sapiens) + Protein phosphatase EYA2 (Homo sapiens), …. activity change, % (no concentration beside the values); in the data active means activity change below about -65%; inconclusive means mostly about -30% to -63%
Target sequence (O00167 whole entry, looked up): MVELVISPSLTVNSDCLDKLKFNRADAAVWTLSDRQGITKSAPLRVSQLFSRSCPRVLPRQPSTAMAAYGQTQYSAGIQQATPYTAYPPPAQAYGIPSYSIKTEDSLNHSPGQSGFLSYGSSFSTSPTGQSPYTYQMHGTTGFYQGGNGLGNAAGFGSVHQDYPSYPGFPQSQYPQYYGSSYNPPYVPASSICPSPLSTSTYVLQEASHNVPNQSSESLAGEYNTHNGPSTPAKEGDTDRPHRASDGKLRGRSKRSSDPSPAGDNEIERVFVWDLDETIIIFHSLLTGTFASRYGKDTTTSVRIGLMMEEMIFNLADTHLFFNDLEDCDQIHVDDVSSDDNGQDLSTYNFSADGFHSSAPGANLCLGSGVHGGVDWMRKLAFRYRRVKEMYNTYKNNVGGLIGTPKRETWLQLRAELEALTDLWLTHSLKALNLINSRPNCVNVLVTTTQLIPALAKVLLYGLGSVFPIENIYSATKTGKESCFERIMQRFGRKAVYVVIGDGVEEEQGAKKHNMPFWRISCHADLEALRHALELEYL
Target sequence (Q15475 whole entry, looked up): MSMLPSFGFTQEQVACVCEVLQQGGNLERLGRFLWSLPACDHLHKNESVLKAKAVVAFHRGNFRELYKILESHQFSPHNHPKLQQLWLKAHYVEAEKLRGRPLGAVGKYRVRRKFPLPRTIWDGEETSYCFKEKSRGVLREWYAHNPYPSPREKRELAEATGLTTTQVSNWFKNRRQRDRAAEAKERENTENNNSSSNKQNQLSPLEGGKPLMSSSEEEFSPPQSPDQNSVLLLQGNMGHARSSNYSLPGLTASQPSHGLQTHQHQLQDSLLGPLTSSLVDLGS
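Compounds are tested against tagged Six1 and Eya2 proteins bridged by glutathione donor and nickel acceptor beads; after a one-hour incubation at 37 °C without light, AlphaScreen emission is recorded.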
Numbers without * were called inactive; [ ] = another dose, or the depositor's remark. In the library only some 0.72% were active in any assay of this set; here they are far more common. Unless noted, the call rests on the fitted dose curve; in most records, active means well fitted curve in the direction sought with a large enough effect; inconclusive means small, poorly fitted or top-dose-only effect, or another doubt; inactive means no such curve, though single readings can be large; an effect the other way counts as inactive or inconclusive. Unless noted, on the % scale 0 is the no-effect control and ±100 the full control effect.

Results for COc1ccc(/C=C2\C(=O)N(c3c(Cl)cc(Cl)cc3Cl)N=C2NC(=O)c2cccc([N+](=O)[O-])c2)cc1 ?
CtBP-E1A blk: -1.8; PI4K2A block: -14.7; Eya2 inh: -1.5%; USP2a block: -1.9%; RGS4 inhibitor: inconclusive; Six1-Eya2 blk: -78.9*

What do the screens show for `O=C(COC(=O)C1CC2CCCC(C1)C2=O)c1cccc(Br)c1` (stereo unspecified)?
PI4K2A block: -2.2; Eya2 inh: -8.7%; USP2a block: -0.9%; RGS4 inhibitor: 13.6%; Six1-Eya2 blk: 2.9

How did C[C@](N)(Cc1ccc(O)cc1)C(=O)O do in these assays?
PI4K2A block: 1.6; Eya2 inh: 3.3%; RGS4 inhibitor: 2.3%[56.9 µM]

Results for CCc1ccc(C2C(C(=O)Nc3ccccc3OC)=C(C)Nc3nc(SCc4ccccc4)nn32)cc1 (stereo unspecified) ?
PI4K2A block: 0.8; RGS4 inhibitor: 17.9%

How did O=C(CSc1nnc(-c2ccc(C(F)(F)F)cn2)o1)Nc1ccccc1Cl do in these assays?
CtBP-E1A blk: inconclusive; PI4K2A block: -4.7; Eya2 inh: -3.6%; USP2a block: 1.7%; RGS4 inhibitor: inconclusive; Six1-Eya2 blk: -84.0*

Results for COc1ccc(/C=N/NC(=O)c2nn(-c3ccccc3)c(=O)c3c(N)scc23)cc1 ?
CtBP-E1A blk: -29.8; PI4K2A block: -64.6*; Eya2 inh: inconclusive; USP2a block: inconclusive; RGS4 inhibitor: inconclusive; Six1-Eya2 blk: inconclusive

What do the screens show for `COc1ccccc1NC(c1cccnc1)c1ccc2cccnc2c1O` (stereo unspecified)?
CtBP-E1A blk: -77.8*; PI4K2A block: -1.3; Eya2 inh: -1.4%; USP2a block: 0.9%; RGS4 inhibitor: inconclusive; Six1-Eya2 blk: -79.3*

How did COc1cccc(C=Nc2ccc3c(c2)OCCO3)c1O do in these assays?
CtBP-E1A blk: -5.7; PI4K2A block: -62.9*; Eya2 inh: -2.8%; USP2a block: 1.9%; RGS4 inhibitor: -21.7%; Six1-Eya2 blk: 15.9

Results for COc1cc(-c2nnc(SCC(=O)Nc3ccc4c(c3)OCCO4)o2)cc(OC)c1OC ?
CtBP-E1A blk: 2.7; PI4K2A block: -55.5*; Eya2 inh: -3.1%; USP2a block: -0.2%; RGS4 inhibitor: -17.6%; Six1-Eya2 blk: -1.8

Results for COc1ccccc1C(=O)Nc1nc2ccccc2[nH]1 ?
CtBP-E1A blk: -5.1; PI4K2A block: -90.8*; Eya2 inh: 3.5%; USP2a block: -0.4%; RGS4 inhibitor: inconclusive; Six1-Eya2 blk: -14.9

How did CCOC(=O)c1[nH]c(C)c(CCC(=O)Nc2cccc(C(F)(F)F)c2)c1C do in these assays?
PI4K2A block: -2.7; RGS4 inhibitor: 21.3%

What do the screens show for `O=C(CSc1cccc2cccnc12)Nc1ccccc1F`?
CtBP-E1A blk: inconclusive; PI4K2A block: -8.7; Eya2 inh: 0.8%; USP2a block: 3.2%; RGS4 inhibitor: -3.0%; Six1-Eya2 blk: inconclusive

Results for Cc1cc(-c2ccc(C)c(S(=O)(=O)Nc3cccc(C#N)c3)c2)on1 ?
PI4K2A block: 0.5; RGS4 inhibitor: -18.2%

Results for Fc1cccc(CSc2ccc3nnc(-c4cccnc4)n3n2)c1 ?
CtBP-E1A blk: inconclusive; PI4K2A block: -3.9; Eya2 inh: 4.4%; USP2a block: 6.0%; RGS4 inhibitor: -7.8%; Six1-Eya2 blk: -67.1*

What do the screens show for `S=C(NCCN1CCOCC1)N/N=C/c1cccs1`?
PI4K2A block: -0.1; Eya2 inh: 5.2%; USP2a block: 3.8%; RGS4 inhibitor: -3.9%; Six1-Eya2 blk: -0.9

How did Cc1ccccc1/C=N/N1C(=O)CSC1=S do in these assays?
PI4K2A block: -17.3; Eya2 inh: 10.1%; USP2a block: 8.1%; RGS4 inhibitor: -29.1%; Six1-Eya2 blk: -23.2

What do the screens show for `COc1cnc(-c2ccccn2)nc1Oc1ccccc1`?
CtBP-E1A blk: -66.6*; PI4K2A block: -12.0; Eya2 inh: -2.6%; USP2a block: 2.0%; RGS4 inhibitor: inconclusive; Six1-Eya2 blk: inconclusive

What do the screens show for `Cc1c(COc2ccc3ccccc3c2)nnn1CC(=O)NS(=O)(=O)c1ccccc1C(F)(F)F`?
CtBP-E1A blk: 2.5; PI4K2A block: -6.0; Six1-Eya2 blk: 8.6

How did O=C(NCCn1cc(SCc2ccc(F)cc2)c2ccccc21)c1cccs1 do in these assays?
PI4K2A block: -5.9; RGS4 inhibitor: 12.5%

What do the screens show for `Oc1ccc(N=Nc2ccc3c(c2)OCCO3)c2cccnc12`?
CtBP-E1A blk: -84.3*; PI4K2A block: -10.7; Eya2 inh: -9.7%; USP2a block: -11.6%; RGS4 inhibitor: inconclusive; Six1-Eya2 blk: -76.6*

What do the screens show for `c1ccc(C2=NNC(c3ccccn3)=NN2)nc1`?
CtBP-E1A blk: -80.5*; PI4K2A block: -4.5; Eya2 inh: 5.7%; USP2a block: 2.9%; RGS4 inhibitor: -2.7%; Six1-Eya2 blk: -70.9*

Results for Oc1c(C(Nc2ccccn2)c2ccccc2F)ccc2cccnc12 (stereo unspecified) ?
PI4K2A block: 0.6; RGS4 inhibitor: -7.8%

What do the screens show for `COCCCNC(=O)c1ccc(Cn2c(=O)c3ccccc3n(Cc3ccc([N+](=O)[O-])cc3)c2=O)cc1`?
PI4K2A block: 2.8

What do the screens show for `COc1cnc(-c2ccccn2)nc1Sc1ccc(Cl)cc1`?
CtBP-E1A blk: -10.4; PI4K2A block: 1.0; Eya2 inh: -14.8%; USP2a block: -1.4%; RGS4 inhibitor: -0.1%; Six1-Eya2 blk: -7.0

Results for O=C(CN1CCCC(O)C1)N1c2ccccc2Sc2ccc(C(F)(F)F)cc21 (stereo unspecified) ?
CtBP-E1A blk: 4.3; PI4K2A block: -7.3; Eya2 inh: -9.1%; USP2a block: 2.8%; RGS4 inhibitor: 31.6%; Six1-Eya2 blk: -5.2

What do the screens show for `CCCCOc1ccc(NC(=O)CSc2cccc3cccnc23)cc1`?
CtBP-E1A blk: -88.3*; PI4K2A block: 2.7; Eya2 inh: -4.5%; USP2a block: -1.1%; RGS4 inhibitor: -0.7%; Six1-Eya2 blk: inconclusive

What do the screens show for `O=C(O)c1ccc(C2CCCCC2)cn1`?
CtBP-E1A blk: -84.6*; PI4K2A block: -17.5; Eya2 inh: -20.9%; USP2a block: 1.0%; RGS4 inhibitor: inconclusive; Six1-Eya2 blk: -90.0*
